# Measured values taken from the supplement of paper PMC12632987.
# T1: USP38, Q8NB14
# T1 chain: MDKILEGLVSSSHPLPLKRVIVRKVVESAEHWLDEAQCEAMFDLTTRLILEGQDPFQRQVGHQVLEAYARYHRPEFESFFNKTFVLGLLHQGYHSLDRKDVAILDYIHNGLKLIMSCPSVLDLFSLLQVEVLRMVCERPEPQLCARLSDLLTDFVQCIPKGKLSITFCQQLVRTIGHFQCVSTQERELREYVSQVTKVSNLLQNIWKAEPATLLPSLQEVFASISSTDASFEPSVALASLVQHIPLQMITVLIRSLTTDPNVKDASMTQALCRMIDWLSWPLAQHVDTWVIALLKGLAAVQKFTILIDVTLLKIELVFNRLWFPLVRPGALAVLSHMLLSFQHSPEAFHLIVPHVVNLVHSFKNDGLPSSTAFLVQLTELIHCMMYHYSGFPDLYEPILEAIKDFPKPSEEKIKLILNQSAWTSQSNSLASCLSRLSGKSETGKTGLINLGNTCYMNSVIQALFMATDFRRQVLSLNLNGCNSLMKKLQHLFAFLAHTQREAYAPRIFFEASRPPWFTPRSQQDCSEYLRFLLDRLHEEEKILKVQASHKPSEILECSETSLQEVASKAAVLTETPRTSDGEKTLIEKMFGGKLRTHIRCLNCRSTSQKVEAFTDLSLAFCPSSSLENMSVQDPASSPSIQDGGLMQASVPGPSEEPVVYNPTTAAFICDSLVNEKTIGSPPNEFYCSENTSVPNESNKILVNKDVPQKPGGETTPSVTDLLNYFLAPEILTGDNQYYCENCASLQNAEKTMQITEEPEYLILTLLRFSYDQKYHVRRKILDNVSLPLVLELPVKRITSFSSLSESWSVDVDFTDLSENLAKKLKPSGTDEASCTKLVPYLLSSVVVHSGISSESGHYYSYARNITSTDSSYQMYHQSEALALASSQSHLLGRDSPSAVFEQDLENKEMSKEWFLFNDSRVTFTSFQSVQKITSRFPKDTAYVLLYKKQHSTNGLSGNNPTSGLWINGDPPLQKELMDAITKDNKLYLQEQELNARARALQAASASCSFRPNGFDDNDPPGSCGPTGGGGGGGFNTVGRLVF
# Target: T1, USP38, Q8NB14
# Test: median log2 fold change of GCK-ALFA target abundance (FLAG IP / Myc IP barcode read proportion) (log2 ratio); each designed protein is fused to an ALFA-tag nanobody in HEK293 cells to bring the named protein to FLAG-tagged glucokinase (GCK); Myc marks an untargeted standard; higher = target protein stabilised (more abundant)
# Conditions: target protein: 3xFLAG-MCP-GCK-ALFA reporter; HEK293 landing pad (RPLP)
# In short: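 Binders fused to an ALFA nanobody were recombined as a library into HEK293 landing-pad cells, which were induced with 2 μg mL^−1 doxycycline and then transfected to express a FLAG-tagged target and a Myc-tagged standard. After 48 h, circular RNA barcodes recovered by anti-FLAG and anti-Myc immunoprecipitation of lysates were reverse transcribed, amplified and sequenced. Each binder's target abundance is the median log2 ratio of FLAG to Myc barcode read proportions, from barcodes present at ≥10^−7 in both replicates, binders carrying ≥3 barcodes per replicate, a 10^−6 pseudocount and pooled replicates.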
row,Binder,median log2 fold change
1,usp_38_diff_out_18_14_274 (protein) SEELSEALKSNLESLKKDVEKDTKRTIELLKKNKDDPERVKRIVERAERNLEGVITFAEEVLKEAEKRGDEEVKKAAEELIKKAKEALEKIKEEAKKVLA,0.186
2,usp_38_diff_out_18_14_259 (protein) SEELTEALISNLESLKEDVKKDTERVIRLLEKRKDDPEQVKRIKERFERDLAGVEKYAKEVLEEAKKEGNEKLAKAAEELLKTVEAARKEVEEKVAKVLA,-0.00381
3,usp_38_diff_out_18_14_263 (protein) SEELAQADIDALNLLKKDVEEDTERVIRLLEKSKDDPERVKRIYERALRNLAGVKKYAEEVKKEAEERGNEETIKAANELLKTIEEAKKRLEEKYKEVMK,0.123
4,usp_38_diff_out_18_14_271 (protein) SEELAAALQSNLESLERAVREDTERVIRLLEKNRDDPERVKRIVERAERDLAGVEAYAQEVLREARAAGDAATQEAAERLLEEARRAREEIRRKAEEVLA,-0.0538
5,usp_38_diff_out_18_14_268 (protein) SEELAEAEVSNLKTLERDVKEDTERVIRLLRKNKDDPERVKRIYERAKRDLAGVRAYAEEVKRRAEEEGWEEVVAAAERLLKTIDEARKRIEEEYKRVME,-0.0262
6,usp_38_diff_out_18_14_262 (protein) SEELAQADIDALNLLKEDVKKDTERKIRLLKKAKDDPELVKRIYERAKRNLEGVRTYAEEIKKRAEEAGDEETIKAAEELLKEIEEAEKKLEEAYKEVMA,0.391
7,usp_38_diff_out_18_14_258 (protein) SAELEEATISNLKLLKEDVKKETERVIRLLEKNKDDPERVKRIYERAQRDLAGVETYAKEVLEEAKKNGWEEKEKAAKELLEEVDKAKEEIEKKVKEVLA,0.144
8,usp_38_diff_out_18_14_266 (protein) SEELDEALVKNLETLKKDVKENTERVIKLLRKNKDDPERVKRIYERAKRNLEGVKKYAEEVLKEAEKRGWKKTVKAAKELLKEVEEAKKKIEEEYKKVME,-0.521
9,usp_38_diff_out_18_14_267 (protein) SAELSEALKSNLETLTADVAADTDRVIRLLDARKDDPEAVKRIHERARRNLAGVEAYAEEVKAEAEKAGDAEVKAAAEKLLAAVAAARARIDARYAEVMA,0.0912
10,usp_38_diff_out_18_14_260 (protein) SEELKEATISNLKSLKEDVKEDTERVIRLLKARKDDPEQVKRIYERAKRNLEGVKTYAEEVLKEAEEEGWEELKKAAEELLKEIEEAEKKIEAEVKEVLA,0.0949
11,usp_38_diff_out_18_14_272 (protein) DEELSEALLSNLKSLKEDVKEYTKRVLRLLEANKDDPERVKRIYERAERNLEGVEKFAEEVLKEAKERGDEEVQKAAKELKEEAKKAREEIKKKVKEVLA,-0.188
12,usp_38_diff_out_18_14_261 (protein) SEELSEAKISALKLLEKSVKEDTERKIRLLEKAKDDPERVKRIYERALRELAGVREYAEEVLKEAKEAGDEETAEAAKRLLKTIEEARERLEEEYKRVMA,0.0867
13,usp_38_diff_out_18_14_273 (protein) SEERREALLSNLKSLKKDVKEYTKRVLKLLEKNKNDPERVKRIYERAKRNLAGVKAYAEEVLKEAKEEGDEETLKAAEELIKEAKEAEEKIKKKVEEVLK,-1.06
14,usp_38_diff_out_18_14_264 (protein) SEELSEAEKSALKLLKKDVEEETERVIRLLRQAKDDPERVKRIYERAKRNLAGVRKYAEEVLKRAEEAGDEETKKAAEELLKKIEEAEKRIEEEYKRVTA,0.118
15,usp_38_diff_out_18_14_269 (protein) SAELAAAKVSNLKTLKEDVERDTERVIRLLEANRDDPERVRRIHERALRNLEGVRKYAEEVKEEAEKEGDKETVKAAEELLKKIEEARRRIDARYAEVMA,0.153
16,usp_38_diff_out_18_14_270 (protein) SEELKKALLSNLESLKKDVKEYTERVLRLLEKRKDDPEQVERIVERAERDLAGVEEYAKEVLKEAKKLGDEELLKAAEELIKLTKEARERIEKKREEVLK,-0.331
